For 105 molecules, INHIBITION results are on record in ChEMBL document CHEMBL4513216, “Probing the Open Global Health Chemical Diversity Library for Multistage-Active Starting Points for Next-Generation Antimalarials” (ACS Infect Dis, 2020).

Screen size: about 68,000 compounds; about 2,700 (4%) showed an effect of 50% or more. This is one part of a sample in which strong results are shown more often than they occur.

For the test, the system named is Plasmodium berghei. Nature of the test: Screen against P. berghei liver stage (PbLuc), transformed with Luciferase, at 2uM. In kind it is functional, HepG2. The note with it: tested at 2 uM.
For the molecule `Cc1cccc(CN2CCc3nnc(CN4CCCC4=O)n3CC2)n1`, the INHIBITION is reported as -43.47%. Next, `Cc1cc(CNc2nccc(N)n2)c2[nH]c(C)c(C)c2c1`: -5.41%; `CCc1ccc(C(=O)N2C[C@@H]3COC[C@@H](C(=O)NC)[C@@H]3C2)cc1`: -10.98%; `c1cc(-c2cnccn2)cc(-c2ccn(CCN3CCCC3)n2)c1`: 6.07%. `CC(C)NS(=O)(=O)c1cc(C(=O)O)cc(-c2ccccc2CN(C)C)c1`: the INHIBITION is reported as 58.24%. Regarding `O=C(NCc1ccccn1)[C@@H]1CCO[C@@H]2CCN(Cc3ccoc3)C[C@H]21`, the INHIBITION was 11.08%.

As to `NC(=O)N1CCCC1COC(=O)c1ccc(F)cc1Br` (stereo not given), the INHIBITION worked out at 6.47%. Turning to `COC(=O)C(NC(=O)CC(C)C)c1cc(F)ccc1F` (stereo not given), the INHIBITION was 29.12%. Take `CCN1CCN(C(=O)NCc2cc[nH]n2)CC1`: the INHIBITION stood at 56.02%. For the molecule `COCC(=O)N1CCC(c2nccn2CC2CC2)CC1`, the INHIBITION is on record as -34.68%. Next, `CC(C)N1CCOCC2(CCN(c3cnccn3)CC2)C1`: -10.43%. With `CN(Cc1ccco1)C[C@@H]1OC[C@H]2CN(Cc3nccs3)CC[C@H]21`, the INHIBITION was determined as 59.03%. For the molecule `c1ccc(-c2cccc(N3CCC(NCCc4cscn4)CC3)c2)cc1`, the INHIBITION is -8.16%. As for `CN(Cc1ccc(F)cc1C#N)CC(F)(F)F`, the INHIBITION is on record as 4.12%.

In the case of `CCCc1ccc(CN2CCC3(CCC(=O)N(CCCOC)C3)CC2)o1`, the INHIBITION is reported as -26.08%. For `Cc1ccc(C2NC(=O)c3cc(C(C)C)sc3N2)cc1` (stereo not given), the INHIBITION was determined as 46.98%. With `O=C(c1cncs1)N1CCC(Cc2cnc3[nH]ccc3c2)CC1`, the INHIBITION was found to be -11.64%.

On to `CC(=O)N1CC(Cc2nccc3ccn(C)c23)C1`, for which the INHIBITION worked out at 20.08%. For the molecule `COc1ccc(NC(=O)NCCCn2nc3ccccn3c2=O)cc1`, the INHIBITION is recorded as -12.82%. On to `c1ccc(-n2cc(CN3CCCC3Cn3cncn3)nn2)cc1` (stereo not given), for which the INHIBITION stood at 15.47%.

As to `CCN(CC)C1COc2c(cc(Br)c(C)c2Br)C1=O` (stereo not given), the INHIBITION was found to be 58.18%. With `Cc1ccccc1CN(CCN(C)C)Cc1ccc(O)c(C(=O)O)c1`, the INHIBITION turned out to be 56.76%. Under `Cc1nc(CN2C[C@@H]3COC[C@]3(COCC(=O)N(C)C)C2)cs1` stands 23.09%.

Consider `O=c1c2cc3c(cc2nnn1Cc1ccccc1Cl)OCCO3`, for which the INHIBITION amounted to -15.25%.

Turning to `Cc1ccc(-c2ccc(C3CNCCO3)nc2)cc1` (stereo not given), the INHIBITION came to 81.51%. Under `CCOc1ncccc1C(=O)N1CCCC1Cn1nc(C)cc1C` (stereo not given) stands 11.95%; under `CCOc1cc(CNC(=O)c2cnn(CC)c2C(F)(F)F)ccn1`, -61.54%. With `Cc1ccc(CCNC(=O)Nc2cc(C(F)(F)F)c[nH]c2=O)o1`, the INHIBITION was -0.12%. Next, `COCCN1CC(Nc2nc(C(C)C)nc3c2cnn3C)CC1=O` (stereo not given): 57.34%; `N#Cc1cccc(CN2CCn3cc(Cn4cccn4)nc3C2)c1`: 21.42%; `CCc1cnc(CN2C(=O)CC3(CCSC3)C2=O)o1` (stereo not given): 15.39%. With `Cc1nsc(N2CCN(C(=O)Nc3cccc(F)c3)CC2)n1`, the INHIBITION was determined as 45.82%.

Turning to `CN(Cc1csc(-c2cccs2)n1)Cc1cccnc1N`, the INHIBITION is on record as 27.47%. `CCc1nccn1-c1cncc(C2CCCN2Cc2cccnc2)n1` (stereo not given): the INHIBITION amounted to 18.91%. Turning to `CN(C)C(=O)COC[C@H]1CC[C@@H]2[C@@H](CCN2Cc2ccccn2)O1`, the INHIBITION was determined as 53.98%.

As to `CCOc1ccccc1OC1CCN(C(=O)c2cnns2)CC1`, the INHIBITION was found to be 73.34%. As to `CCS(=O)(=O)N1C[C@@H](Oc2ccccn2)[C@H]2OCCC[C@H]21`, the INHIBITION is reported as 13.38%. `CCn1c(O)c(C(C)=O)c2cc(C)ccc21`: the INHIBITION was determined as 30.48%.

In the case of `CN(C)C(CNCc1nc(-c2ccsc2)no1)c1ccco1` (stereo not given), the INHIBITION is listed as 11.18%. For `N#Cc1cc(F)ccc1NCc1ccc(Cn2cncn2)cc1`, the INHIBITION amounted to 53.99%. Next, `Cc1cc(C)c(CNC(=O)NCc2cc(F)cc(F)c2)c(=O)[nH]1`: 23.42%. Regarding `Cc1ccsc1CNCc1c(C(C)C)nn(C)c1N1CCOCC1`, the INHIBITION is -28.5%. `CN(CC(=O)N1CCC(Oc2ccccc2)CC1)c1cnccn1`: the INHIBITION was 33.16%. `CC1CCCCN1C(=O)c1nc2c(n1C(C)C)CCN(C)C2` (stereo not given): the INHIBITION is -19.99%. For the molecule `CCC1CN(C)c2ccccc2CN1C(=O)c1c[nH]c(=O)cc1C` (stereo not given), the INHIBITION is 42.8%. `O=C(CC1COCCN1)N1CCC(N2CCc3ccccc3C2)CC1` (stereo not given): the INHIBITION was determined as -3.38%. Consider `O=C(Nc1cn[nH]c1)N1CCN(CCSc2ccccc2)CC1`, for which the INHIBITION was -11.24%. Consider `CS(=O)(=O)N1CCC2(CC1)CC(Oc1ccccn1)CO2` (stereo not given), for which the INHIBITION is on record as -0.23%.

As to `COc1ccc(CCCN(C)C(=O)c2cc(Cl)c[nH]2)cc1OC`, the INHIBITION came out at 32.31%. Next, `CCCN1C[C@@H]2CC[C@H]1CN(C(=O)c1ccc(N(C)CCO)cc1)C2`: 6.73%; `CS(=O)(=O)N1CCCn2nc(CNc3ncccn3)cc2C1`: 51.19%. Turning to `CN1CCN(c2cccc(Cl)c2CNCCS(C)(=O)=O)CC1`, the INHIBITION is recorded as 4.42%. Under `O=C(CSc1nnc(N2CCNCC2)s1)Nc1ccccc1` stands 48.59%; under `CN(C)c1ccc(NC(=O)C2CN(Cc3ccccc3)CCO2)cn1` (stereo not given), 12.94%. As for `COc1ccc(Cl)cc1-n1nc(C2CCCC2)nc1Cn1cnnn1`, the INHIBITION came to 31.51%. As to `CCN1CCN(C)C(=O)C12CCN(Cc1csc(C)n1)CC2`, the INHIBITION worked out at -66.6%. With `CCc1cc(C(=O)N[C@H]2CN(CCS(C)(=O)=O)C[C@@H]2C2CC2)[nH]n1`, the INHIBITION is -90.7%. For `CNC(=O)c1cccnc1NCc1ccc(Cn2cccn2)cc1`, the INHIBITION was -6.29%. On to `c1cc(CN2C[C@@H]3OCCN(CCN4CCCC4)[C@@H]3C2)co1`, for which the INHIBITION worked out at 2.87%. With `O=C(C1CCOCC1)N1C[C@H](OCc2cccnc2)[C@H]2COC[C@H]21`, the INHIBITION is 26.19%. With `COc1ccc(CCN(C)C(=O)CN2C(=O)OC[C@@H]2C(C)C)cc1OC`, the INHIBITION is -4.77%.

For `Cn1cccc1C(=O)OCCNC(=O)c1ccccc1`, the INHIBITION worked out at -9.17%. Consider `COCC1CC2(CCN(Cc3ccc(OC)cc3)CC2)CN1C(C)C` (stereo not given), for which the INHIBITION was found to be 2.07%.

For `O=C(NCC1CCCO1)c1cc(-c2ccncc2)c2cnccc2n1` (stereo not given), the INHIBITION is recorded as 26.69%. In the case of `Cc1ccc(C(O)CNC(=O)NCc2c(C)cc(C)[nH]c2=O)cc1` (stereo not given), the INHIBITION was -11.2%.

Take `Cc1ccc(SCCCNC(=O)c2cn(C3CCC(N)CC3)nn2)cc1` (stereo not given): the INHIBITION is given as 18.63%. `CCN(Cc1nc(COC)no1)C[C@]1(O)CCCN2CCCC[C@@H]21`: the INHIBITION is reported as 21.67%.

Turning to `Cc1ccccc1C(CC(=O)NCc1n[nH]c(N)n1)c1ccccc1` (stereo not given), the INHIBITION is listed as 28.1%.

For `Cc1cccc(CN2C[C@@H]3CC[C@H]2CN(Cc2[nH]cnc2C)C3)n1`, the INHIBITION was 25.68%. `Cc1cc(C(=O)N(CC(F)(F)F)C2CCOCC2)c(C)o1`: the INHIBITION was 7.68%. For `Cc1nc(C)n(CC2CCCN(CCOc3ccccc3C#N)C2)n1` (stereo not given), the INHIBITION is reported as -70.51%. For `N#Cc1cccnc1N1CCCN(C(=O)CCc2nccs2)CC1`, the INHIBITION was -71.75%. Turning to `CCc1nc(CN2CCCN(C(=O)c3cccn3C)CC2)cs1`, the INHIBITION came out at -18.39%. Regarding `Cc1nnsc1C(=O)N1CC[C@H](c2ccccc2)[C@@H]2[C@H]1CCCCN2C`, the INHIBITION is recorded as 22.81%.

On to `CN1CCC2(CCN(C(=O)c3ccccc3)CC2)C1`, for which the INHIBITION worked out at 39.18%. Next, `Cc1cc(C)n(CCNCc2cc(-c3ccccc3)c[nH]c2=O)n1`: 24.26%; `CCc1ccc(S(=O)(=O)Nc2cn(C)cc(Br)c2=O)cc1`: 11.28%. Turning to `CN1[C@@H]2CC[C@H]1CN(C(=O)CCc1csc(N)n1)CC2`, the INHIBITION was 41.86%. Consider `CN(C)CC1CN(Cc2nc(-c3cccnc3)no2)CCO1` (stereo not given), for which the INHIBITION was determined as 52.17%. Regarding `CCOc1ccc(Cl)c(C(=O)NCc2ccc(C(=O)NC)cc2)n1`, the INHIBITION was 23.92%. In the case of `CCn1nc(C)c(NC(=O)CN2CCC(c3ccccc3Cl)C2)c1C` (stereo not given), the INHIBITION stood at 50.9%. Take `Cc1cc(C)n(C2CCCN(C(=O)Cc3cn4ccsc4n3)C2)n1` (stereo not given): the INHIBITION was found to be 20.57%. Under `COc1ccc(C(=O)N2CCCC2c2cnn(C)c2)cn1` (stereo not given) stands 80.46%; under `CCC(CC)C(=O)NCc1cn2cc(Br)ccc2n1`, -10.87%. `c1cncc(CNCCc2cccs2)c1`: the INHIBITION came to -10.44%.

As to `CCc1c(C(=O)N2CCOC(C)(C)C2)cnn1-c1ccccn1`, the INHIBITION was determined as 61.63%. Next, `CCCNC(=O)c1nc2c(o1)CN(C(=O)CN(C)C)C2`: -31.4%; `Cc1ccccc1-c1cc(NC(=O)NC2CCC(O)CC2)n(CCO)n1` (stereo not given): 14.82%. Under `Cc1cnn(CC2CCCN2C(=O)Cc2n[nH]c3ccccc23)c1` (stereo not given) stands 3.9%. On to `CC1(C(=O)NCc2ccsc2)CCOCC1`, for which the INHIBITION is reported as 5.75%. Regarding `O=c1[nH]nc2c(S(=O)(=O)N3CCCCC3)cccn12`, the INHIBITION was 6.33%. Turning to `COc1ccc(C2CCCCCN2Cc2nnc(C)o2)cc1` (stereo not given), the INHIBITION came out at 52.83%.

Regarding `c1c(CN2CCCC2)nc2n1CCN(CC1CC1)C2`, the INHIBITION is reported as -33.57%. Next, `COc1ccc(C2SCC(=O)Nc3ccsc32)cc1OC` (stereo not given): 7.62%; `CCN1CCC2(CCN(c3ncccn3)CC2)C1=O`: 32.05%; `COCCC(=O)N1CCCC1c1nccc(C)n1` (stereo not given): -17.21%. On to `FC(F)(F)c1nc(NC2CCCCC2)c2ccccc2n1`, for which the INHIBITION was determined as 52.43%.

Regarding `O=C(C1CCCN1Cc1nc(-c2ccco2)no1)N1CCSCC1` (stereo not given), the INHIBITION was determined as 58.05%. Next, `O=C(CC1CNCCO1)N1CCC(c2cc(N3CCCC3)ncn2)CC1` (stereo not given): 48.93%; `CN(CC(=O)Nc1ccncc1)CC1CCCN1c1cccnn1` (stereo not given): -22.08%; `CO[C@@H]1CO[C@@]2(CCCN(Cc3nc(C)cs3)C2)C1`: -61.54%. Under `Fc1ccc(CC2CCN(Cc3cscn3)CC2)cc1` stands -23.58%. Under `CCc1nc(C)c(-c2nccn2CC2CCN(C3CCCC3)CC2)[nH]1` stands 56.81%; under `COCCn1ccnc1C1CCCN(C(=O)CSc2nnc(C)o2)C1` (stereo not given), -7.17%. For `O=C(NCCCNc1ccccn1)NCC1CCS(=O)(=O)C1` (stereo not given), the INHIBITION is 41.93%.
